Several values for one entry are separate records, joined by “and”; a condition that tells them apart may be missing. Equal entries are not always repeated. Structures can show the parent of a compound that is named as a salt.
Each compound was assayed on Neuro-2a (assay: neurite formation score, plate-normalized to DMSO control mean 5.04 (score (0-8 scale)); higher = more or longer neurites). Details: 0.1 µM.
Description: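 Neuro-2a mouse neuroblastoma cells in PLL-coated 96-well plates were pre-treated for 1 h in DMEM(+) with each kinase inhibitor at 0.1 µM, then switched to serum-free DMEM(-) with inhibitor to induce neurite outgrowth and fixed about 2-3 h later. Three blinded observers scored neurite formation from 0 (no neurites) to 8 (long neurites on almost all cells).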
Work on `CO[C@H]1C[C@@H]2CC[C@@H](C)[C@@](O)(O2)C(=O)C(=O)N2CCCC[C@H]2C(=O)O[C@H]([C@H](C)C[C@@H]2CC[C@@H](O)[C@H](OC)C2)CC(=O)[C@H](C)/C=C(\C)[C@@H](O)[C@@H](OC)C(=O)[C@H](C)C[C@H](C)/C=C/C=C/C=C/1C` [Rapamycin (Sirolimus)] yielded a neurite formation score of 5.54. With `O=C(COc1ccc(Cl)cc1)NC1CCC(NC(=O)COc2ccc(Cl)cc2)CC1` (stereo not drawn) [ISRIB (trans-isomer)] the neurite formation score was 4.42. `Cn1cc(C2=C(c3cn(CCCSC(=N)N)c4ccccc34)C(=O)NC2=O)c2ccccc21` [Ro 31-8220 Mesylate] showed a neurite formation score of 3.08. Work on `O=C1NC(=NCc2cccs2)S/C1=C\c1ccc2ncccc2c1` yielded a neurite formation score of 4.25. `N[C@@H]1CCCN(c2c(/C=C3\SC(=O)NC3=O)cccc2-c2ccccc2)C1` gave a neurite formation score of 5.25. Compound `Clc1ccc(C2(c3ccc(-c4cn[nH]c4)cc3)CCNCC2)cc1` has a neurite formation score of 4.54. `C=CC(=O)Nc1cccc(Nc2nc(Nc3ccc(N4CCN(C(C)=O)CC4)cc3OC)ncc2C(F)(F)F)c1` showed a neurite formation score of 3.71. Work on `Cc1ccc(S(=O)(=O)/C=C/C#N)cc1` yielded a neurite formation score of 2.42. With `O=C(Nc1c[nH]nc1-c1nc2ccc(CN3CCOCC3)cc2[nH]1)NC1CC1` the neurite formation score was 5.92. For `CC[C@@H]1C(=O)N(C)c2cnc(Nc3ccc(C(=O)N[C@H]4CC[C@H](N5CCN(CC6CC6)CC5)CC4)cc3OC)nc2N1C(C)C` [BI6727 (Volasertib)], the neurite formation score was 4.25. For `COc1cc2nccc(Oc3ccc(NC(=O)Nc4ccc(F)cc4F)c(F)c3)c2cc1OC`, the neurite formation score was 4.38. For `O=C(NCCCNc1nc(Nc2cccc(NC(=O)N3CCCC3)c2)ncc1I)c1cccs1`, the neurite formation score was 4.54. `Clc1ccc(Nc2nnc(Cc3ccncc3)c3ccccc23)cc1` [Vatalanib] showed a neurite formation score of 4.92. Compound `COc1cc(Nc2ncc(F)c(Nc3ccc4c(n3)NC(=O)C(C)(C)O4)n2)cc(OC)c1OC` [R406 (free base)] has a neurite formation score of 5.21. `Nc1nc(N)c2nc(-c3cccc(O)c3)c(-c3cccc(O)c3)nc2n1` showed a neurite formation score of 3.38. In the case of `COc1ccc(-c2ccc3c(N4CCOC[C@@H]4C)nc(N4CCOC[C@@H]4C)nc3n2)cc1CO`, the neurite formation score is reported as 3.21. `Cn1cc(-c2ccc3nnc(Sc4ccc5ncccc5c4)n3n2)cn1` was tested, and the neurite formation score was 5.04. `CCn1c(-c2nonc2N)nc2c(C#CC(C)(C)O)ncc(OC[C@H]3CCCNC3)c21` showed a neurite formation score of 3.25. `COc1cc2ncnc(Nc3cccc(Br)c3)c2cc1OC` was tested, and the neurite formation score was 5.09. `CC(C)(C)c1cnc(CSc2cnc(NC(=O)C3CCNCC3)s2)o1` gave a neurite formation score of 4.38. Work on `Nc1ccc(-c2ccc3ncc4ccc(=O)n(-c5cccc(C(F)(F)F)c5)c4c3c2)cn1` [Torin 2] yielded a neurite formation score of 3.42. `CCCNC(=O)Nc1ccc(Oc2ncnc3cc(OC)c(OC)cc23)cc1Cl` gave a neurite formation score of 5.54. `CC(C)(CCCCCC(O)CCCCCC(C)(C)C(=O)O)C(=O)O` showed a neurite formation score of 0.0903. In the case of `Nc1ncnc2c1c(-c1cccc(OCc3ccccc3)c1)cn2C1CC(CN2CCC2)C1` (stereo not given), the neurite formation score is reported as 4.71. Compound `CC(C)(C)c1ccc(S(=O)(=O)/C=C/C#N)cc1` has a neurite formation score of 4.75. In the case of `COc1cc(Nc2nc3ccccc3nc2NS(=O)(=O)c2ccc(NC(=O)c3ccc(C)c(OC)c3)cc2)cc(OC)c1`, the neurite formation score is reported as 4.21. `Cc1cc(Nc2nc(N[C@@H](C)c3ncc(F)cn3)ncc2Cl)[nH]n1` gave a neurite formation score of 3.09. For `Nc1nc(Nc2ccc(S(N)(=O)=O)cc2)nn1C(=O)c1c(F)cccc1F`, the neurite formation score was 5.58. Work on `Cn1cnc2c(F)c(Nc3ccc(Br)cc3F)c(C(=O)NOCCO)cc21` yielded a neurite formation score of 5.38. `C[C@@H]1COCCN1c1cc(C2(S(C)(=O)=O)CC2)nc(-c2cccc3[nH]ccc23)n1` gave a neurite formation score of 4.71. Compound `COc1ccc2c(c1)c(C1=C(c3c[nH]c4ccccc34)C(=O)NC1=O)cn2CCCN(C)C` has a neurite formation score of 5.54. Work on `N#Cc1ccc2[nH]c(O)c(-c3ccc(CN4CCOCC4)cn3)c2c1` yielded a neurite formation score of 4.08. In the case of `Cn1cc(/C=C2\C(=O)Nc3cccnc32)c2ccccc21`, the neurite formation score is reported as 4.08. For `CN(C)Cc1cccc(N=C(c2ccccc2)c2c(O)[nH]c3cc(C(=O)N(C)C)ccc23)c1`, the neurite formation score was 5.54. In the case of `CN1CCN(c2cccc(Nc3nc4c(-c5ccc(S(C)(=O)=O)cc5)cccn4n3)c2)CC1`, the neurite formation score is reported as 4.25. In the case of `O=c1ncn2nc(Sc3ccc(F)cc3F)ccc2c1-c1c(Cl)cccc1Cl`, the neurite formation score is reported as 4.92. Work on `CN(C)S(=O)(=O)c1ccc2c(c1)/C(=C/c1cc3c([nH]1)CCCC3)C(=O)N2` yielded a neurite formation score of 4.75. `Cc1ccc2nc(NCCN)c3ncc(C)n3c2c1` was tested, and the neurite formation score was 4.09 and 3.42. For `COc1ccc(C(=O)Nc2sc3c(c2C(N)=O)CCCC3)cc1OC`, the neurite formation score was 4.71. `O=c1cc(N2CCOCC2)oc2c(-c3ccccc3)cccc12` showed a neurite formation score of 4.21.
